LMNA splice mod: modulators of lamin A splicing; actives 0.01% (n = 200,000); HeLa LMNA splicing GFP/RFP minigene ratio, 48 h; AID 1487; Potency, µM (highest dose often 46.1 µM), most hits filed as inhibitors; active = well fitted inhibition curve with a large enough effect in the signal ratio, with a control signal flat, not every such curve was filed as active; inconclusive = small, poorly fitted or top-dose-only effect, or effect the other way, or a change in a side signal; the % refers to the signal ratio
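S3 HeLa cells stably expressing lamin A-EGFP splicing minigene plus DsRed2, 600 cells/well, 48 h compound exposure at 37C. Laser-scanning cytometry; analysed as GFP (500-530 nm)/RFP (575-640 nm) total intensity ratio; 0.5% DMSO vehicle.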
HTT cytoprotect: Huntington cell model cytoprotection by ATP luminescence; PC12 HTT-Q103 induced, cytoprotection, ATP luminescence, 40 h; Potency, µM (series often up to 56.4 µM), hits mostly activators; actives 0.14% (n = 230,000); AID 1471; also: nearly all actives have a fitted effect of over 45% in size
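Huntington model: PC12 line, ecdysone-inducible HTTQ103 exon1–GFP, tebufenozide 100 nM. Test articles in a dose series. Endpoint luminescence from cellular ATP.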
KinaseGlo FLuc: counter-screen: inhibitors of Kinase-Glo firefly luciferase | actives 0.28% (n = 200,000) | AID 1379 | Potency, µM (top dose mostly 38.3 µM), usual class: inhibitors | Q27757 | Kinase-Glo luciferase, ATP luminescence, 8 min; also: nearly all actives have a fitted effect of over 60% in size
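Inhibition of Kinase-Glo luciferase light generation was assessed at 10 uM ATP in pH 7.2 imidazole buffer, with luminescence measured after eight minutes at ambient temperature.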
HttQ103 aggreg: reduces HttQ103-GFP aggregates in PC12 cells. PC12 HttQ103-GFP aggregates, Acumen cytometry, 40 h. Potency, µM (highest dose often 46.1 µM), hits mostly inhibitors. actives 1.1% (n = 220,000); also: nearly all actives have a fitted effect of over 60% in size
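Using laser scanning cytometry, GFP-positive aggregates were counted after lysis of PC12 cells induced with 100 nM tebufenozide to express HTT exon 1 Q103–GFP. Compounds were tested in titration.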
ALDH1A1 block: inhibitors of human aldehyde dehydrogenase 1A1. AID 1030. Potency, µM (doses to about 75.3 µM), most hits filed as inhibitors. P00352. actives 7.3% (n = 220,000). Purified ALDH1A1, NADH fluorescence, propionaldehyde substrate; active = well fitted inhibition curve with a large enough effect, not every such curve was filed as active; inconclusive = small, poorly fitted or top-dose-only effect, or another doubt; inactive = no such curve, though single readings can be large or run the other way
HPGD inh: HPGD (human) dehydrogenase inhibition; actives 4.3% (n = 150,000); purified HPGD, NADH fluorescence kinetic, PGE2 substrate; Potency, µM, hits mostly inhibitors; P15428; AID 894; active = well fitted inhibition curve with a large enough effect, not every such curve was filed as active; inconclusive = small, poorly fitted or top-dose-only effect, or another doubt; inactive = no such curve, though single readings can be large or run the other way
Target sequence (P15428 whole entry, looked up): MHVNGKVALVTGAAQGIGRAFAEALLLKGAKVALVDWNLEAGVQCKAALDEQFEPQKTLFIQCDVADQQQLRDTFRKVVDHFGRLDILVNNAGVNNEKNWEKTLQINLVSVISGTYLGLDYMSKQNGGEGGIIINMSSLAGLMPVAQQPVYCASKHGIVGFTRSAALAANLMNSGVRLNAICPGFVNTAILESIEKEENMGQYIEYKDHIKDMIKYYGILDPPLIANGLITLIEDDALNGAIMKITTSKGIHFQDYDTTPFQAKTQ
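20 nM HPGD preincubated 15 min at room temperature with compound in 50 mM Tris-HCl pH 8, 0.01% Tween 20. Started with 1 mM NAD+ and 30 uM prostaglandin E2; NADH fluorescence (360/450 nm) read 5 times over 30-s intervals, last minus first.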
Of the large screens only hits and unclear results are named; the others gave an inactive call. Compounds with a hit are over-represented: about 9% of the library has one in this group of screens. Unless noted, calls follow the shape of the dose curve; as a rule, active = well fitted curve in the direction sought with a large enough effect; inconclusive = small, poorly fitted or top-dose-only effect, or another doubt; inactive = no such curve, though single readings can be large; an effect the other way counts as inactive or inconclusive.

CCCCCCCCOC(=O)c1ccccc1C(=O)OCCCCCCCC	LMNA splice mod inconclusive, ALDH1A1 block 25.1µM (no result: KinaseGlo FLuc)
CC(=NCCN1CCOCC1)c1c(O)n(C2CCCCC2)c(=O)[nH]c1=O	LMNA splice mod inconclusive, ALDH1A1 block 14µM
Cc1ccc(S(=O)(=O)NC(CC(=O)N2CCC3(CC2)OCCO3)c2ccco2)cc1 (stereo not drawn)	ALDH1A1 block 12.6µM
CCOC(=O)N1CCN(Cc2ccccc2F)CC1	ALDH1A1 block 14.1µM
N#CC1(c2ccccc2)CCN(C2CC(=O)N(c3ccc4c(c3)OCO4)C2=O)CC1 (stereo not drawn)	ALDH1A1 block 8.91µM (no result: LMNA splice mod, HPGD inh)
O=C(OCC(=O)c1ccc([N+](=O)[O-])cc1)/C(=C/c1ccc(Cl)cc1)NC(=O)c1ccccc1	ALDH1A1 block 7.9µM (no result: HTT cytoprotect)
CN1C(=O)C(=Cc2ccc(N(C)C)c([N+](=O)[O-])c2)C(=O)N(C)C1=O	ALDH1A1 block inconclusive (no result: LMNA splice mod, HPGD inh)
CC12CN3CN(C1)CC(C)(C3)C2=NO	none (no result: HTT cytoprotect)
CCN1CCN(c2ncnc3ccc(Br)cc23)CC1	HttQ103 aggreg 7.1µM, ALDH1A1 block inconclusive
O=C(CSc1nnnn1-c1ccccc1)Nc1ccc(N2CCOCC2)c(Cl)c1	LMNA splice mod inconclusive, ALDH1A1 block 2.24µM
CN1CC(C(=O)c2ccc(Cl)cc2)C(c2ccc(N(C)C)cc2)C1 (stereo not drawn)	ALDH1A1 block 10µM (no result: LMNA splice mod, HPGD inh)
COc1ccc(/C=C2/C(=O)NC(=O)N(c3ccc(C)c(C)c3)C2=O)cc1CN1C(=O)c2ccccc2C1=O	ALDH1A1 block 7.9µM, HPGD inh 10µM
Clc1ccc(Cn2ccnc2)cn1	none (no result: LMNA splice mod, HPGD inh)
CCc1cc2c(N3CCN(C)CC3)ncnc2s1	HttQ103 aggreg inconclusive
Cc1ccc2c(CN3CC=C(c4ccccc4)CC3)cc(=O)oc2c1C	ALDH1A1 block inconclusive (no result: KinaseGlo FLuc, HPGD inh)
CCCC(O)C(CC)CO (stereo not drawn)	LMNA splice mod inconclusive (no result: KinaseGlo FLuc)
COP(=S)(OC)Oc1ccc(Sc2ccc(OP(=S)(OC)OC)cc2)cc1	none (no result: LMNA splice mod, KinaseGlo FLuc, ALDH1A1 block, HPGD inh)
N[C@@H](Cc1c[nH]c2cc([N+](=O)[O-])ccc12)C(=O)O	none (no result: LMNA splice mod, HttQ103 aggreg)
Cc1ccc(S(=O)(=O)N2CCC(C(=O)N3CCC4(CC3)OCCO4)CC2)cc1	none
COc1ccc(C(=O)O[C@H]2CC[C@@]3(C)[C@H]4CC[C@H]5[C@]3(C[C@]3(O)[C@H]6CN7C[C@H](C)CC[C@H]7[C@](C)(O)[C@]6(O)[C@H](O)C[C@]53O)O[C@]24O)cc1OC	none (no result: LMNA splice mod, HttQ103 aggreg)
CCCCN1C(=O)/C(=C/c2ccc(N(C)C)cc2)C(=O)N(Cc2ccco2)C1=O	ALDH1A1 block 0.708µM, HPGD inh 25.1µM
CCC(=NCCO)c1c(O)n(C2CCCCC2)c(=O)[nH]c1=O	none
COc1cc2c(cc1OC)[C@]13CCN4CC5=CCOC6CC(=O)N2[C@@H]1[C@@H]6C5C[C@@H]43 (stereo partly drawn)	none (no result: LMNA splice mod, HttQ103 aggreg)
C[C@H]1CN(C2CCC(C#N)(c3ccc(F)cc3)CC2)CC[C@@]1(C(=O)O)c1ccccc1 (stereo partly drawn)	LMNA splice mod inconclusive
O=C1NC(=O)N(Cc2ccco2)C(=O)/C1=C/c1cccn1CCOc1ccccc1Cl	LMNA splice mod inconclusive, HPGD inh 28.2µM
COc1cc(C2SCC(=O)Nc3c2c(C)nn3-c2ccccc2)cc(OC)c1OC (stereo not drawn)	none
CC(C)(O)[C@H]1[C@H]2OC(=O)[C@@H]1[C@]1(O)C[C@H]3O[C@]34C(=O)O[C@H]2[C@]14C (tested in a mixture with another compound)	none (no result: LMNA splice mod, KinaseGlo FLuc, HttQ103 aggreg, ALDH1A1 block, HPGD inh)

Screening data deposited in PubChem BioAssay by National Center for Advancing Translational Sciences (NCATS).
